We go through eight compounds from PubChem BioAssay (Tox21).

Experiment [1] in a line: Nuclear factor erythroid 2-related factor 2/antioxidant responsive element (Nrf2/ARE) small molecule agonists: qHTS cell viability counter screen in human keratinocytes (AID 1919968; active means well fitted curve in the direction sought with a large enough effect in the repeat runs; an effect the other way counts as inactive or inconclusive; further: nearly all actives have a fitted effect of over 55% in size; further: potency means the concentration at half of the fitted maximal effect). The method, boiled down: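 Seed 1,500 KeratinoSens cells per well, then incubate 5 h at 37 C/5% CO2. Add compounds in DMSO and incubate 23 h. Add CellTiter-Fluor, wait 1 h and read fluorescence.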
(qHTS replaces the single test concentration by a dilution series.)

Experiment [2] can be described thus: Nuclear factor erythroid 2-related factor 2/antioxidant responsive element (Nrf2/ARE) small molecule agonists: luciferase reporter gene qHTS assay in human keratinocytes (AID 1919969). Further: nearly all actives have a fitted effect of over 35% in size. Further: potency means the concentration at half of the fitted maximal effect. For orientation: Reporter assays use an easily measured gene product as a stand-in for the process of interest.
The target of experiment [3] is Gonadotropin-releasing hormone receptor (Homo sapiens) (UniProt P30968). Put plainly: Human gonadotropin-releasing hormone receptor (GnRHR) small molecule agonists, calcium flux assay in GnRHR-HEK293 cells (AID 1920063). Further: nearly all actives have a fitted effect of over 35% in size. In outline:
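Cells: HEK293 stably expressing human GnRHR. Steps: overnight (18 h) culture, 1 h calcium dye loading at 37 C, compound addition, kinetic fluorescence read at 480/540 nm. Each compound tested at 15 concentrations in triplicate.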
In general terms: Calcium assays in cells follow changes in intracellular calcium, usually with a dye or a luminescent sensor.

The target of experiment [4] is KiSS-1 receptor (Homo sapiens) (UniProt Q969F8). Put plainly: Human kisspeptin (KISS1R) small molecule agonists, calcium flux assay in KISS1R-HEK293 cells (AID 1920064; active means well fitted curve in the direction sought with a large enough effect in the repeat runs; an effect the other way counts as inactive or inconclusive). The method, boiled down: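 Cells plated and incubated 18 h; dye added, 1 h at 37 C; compounds in DMSO pinned in; signal read at 480/540 nm every second for 3 min. Each compound tested at 15 concentrations in triplicate.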
KiSS-1 receptor (Homo sapiens), sequence (Q969F8 whole entry, looked up): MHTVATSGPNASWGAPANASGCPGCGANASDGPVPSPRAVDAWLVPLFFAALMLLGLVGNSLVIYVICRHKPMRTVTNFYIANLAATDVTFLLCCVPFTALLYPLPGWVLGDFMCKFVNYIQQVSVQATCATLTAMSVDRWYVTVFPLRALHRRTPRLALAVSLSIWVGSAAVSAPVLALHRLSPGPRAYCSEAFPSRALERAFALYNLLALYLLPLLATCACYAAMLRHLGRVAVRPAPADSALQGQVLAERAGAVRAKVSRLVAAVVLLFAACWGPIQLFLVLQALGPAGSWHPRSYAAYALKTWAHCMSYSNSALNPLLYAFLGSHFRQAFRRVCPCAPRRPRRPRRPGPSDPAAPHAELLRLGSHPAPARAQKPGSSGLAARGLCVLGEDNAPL

Experiment [5] is described as follows: G protein-coupled receptor (GPCR) small molecule agonists, calcium flux assay: HEK293 wild type cell line counter screen (AID 1920065). The method, boiled down:
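Counter-screen of the Tox21 10K library for non-specific calcium release: dye-loaded cells received compounds in DMSO and were monitored by kinetic fluorescence (480/540 nm, 3 min). Fifteen concentrations, run in triplicate.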

Experiment [6] in a line: p53 small molecule agonists, cell-based qHTS assay with human liver microsomes (AID 1963577).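 Further: p53 response element beta-lactamase reporter cells with liver microsomes plus NADPH.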 In outline:
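With metabolic activation: human liver microsomes (0.5 mg/mL final) plus NADPH (0.5 mg/mL final) added alongside compounds to p53RE-bla cells; 16 h 37 C exposure; beta-lactamase read by LiveBLAzer fluorescence.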

A short description of experiment [7]: p53 small molecule agonists, cell-based qHTS assay with rat liver microsomes: qHTS cell viability counter screen (AID 1963580). Further: nearly all actives have a fitted effect of over 45% in size. Further: potency means the concentration at half of the fitted maximal effect. In outline: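 p53RE-bla HCT-116 cells (4,000/well) rested 5 h at 37 C, then given Tox21 compounds in DMSO with rat liver microsomes (0.5 mg/mL final) plus NADPH (0.5 mg/mL final) for 16 h at 37 C. Viability read by CellTiter-Glo luminescence after 30 min at room temperature.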

Experiment [8] can be described thus: p53 small molecule agonists, cell-based qHTS assay: qHTS cell viability counter screen (AID 1963581). Further: nearly all actives have a fitted effect of over 45% in size. Further: potency means the concentration at half of the fitted maximal effect. In outline: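 Cells: HCT-116 with p53 response element-driven beta-lactamase. Treatment: 16 h, 37 C, compounds in DMSO. Read: CellTiter-Glo luminescence after 30 min RT.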
The nature of experiment [9]: p53 small molecule agonists, cell-based qHTS assay (AID 1963582; active means well fitted activation curve with a large enough effect in the signal ratio in the repeat runs, not every such curve was filed as active; the % refers to the signal ratio). In outline:
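Quantitative HTS in p53RE-bla cells: after a 5 h settling period, compounds delivered in DMSO were left on cells for 16 h at 37 C, and reporter induction was measured as fluorescence following 2 h substrate loading.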

The target of experiment [10] is 5-hydroxytryptamine receptor 2A (Homo sapiens) (UniProt P28223). The experiment in a line: 5-hydroxytryptamine receptor 2A (HTR2A) small molecule antagonists, cell-based qHTS assay (AID 1963586). Further: nearly all actives have a fitted effect of over 45% in size. In outline:
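Antagonist-mode intracellular calcium assay: DOI (4 nM) added after 5 min compound pre-incubation at room temperature to dye-loaded HTR2A-CHO cells. Fluorescence followed for 3 min, sampled every second.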

The target is the same in experiment [11]. The experiment in a line: 5-hydroxytryptamine receptor 2A (HTR2A) small molecule agonists, cell-based qHTS assay (AID 1963587). Further: nearly all actives have a fitted effect of over 30% in size. The method, boiled down:
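HTR2A-CHO cells, plated 18 h at 37 C/5% CO2, dye-loaded 1 h at 37 C; compounds in DMSO added by pin tool (agonist mode). Intracellular calcium flux read as kinetic fluorescence on FDSS over 2 min at 1 s intervals.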

Experiment [12] addresses Muscarinic acetylcholine receptor M1 (Homo sapiens) (UniProt P11229). The experiment in a line: Cholinergic receptor muscarinic 1 (CHRM1) small molecule antagonists, cell-based qHTS assay (AID 1963588). Further: nearly all actives have a fitted effect of over 40% in size. The method, boiled down:
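CHRM1-CHO calcium-flux assay, antagonist mode. Cells were seeded 18 h, dye-loaded 1 h at 37 C and given compound for 5 min at RT, then acetylcholine was added at 50nM. FDSS fluorescence was read 3 min; 15 concentrations, three runs.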

Experiment [13] shares this target. Put plainly: Cholinergic receptor muscarinic 1 (CHRM1) small molecule agonists, cell-based qHTS assay (AID 1963589). Further: nearly all actives have a fitted effect of over 35% in size. The method, boiled down:
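Agonist-mode qHTS in CHO cells stably carrying human muscarinic M1. Intracellular calcium is tracked by fluorescence every second after compound transfer; each compound runs at 15 concentrations in three independent runs.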

A short description of experiment [14]: cAMP Responsive Elements (CRE) small molecule agonists, cell-based qHTS assay (AID 1963590). In outline:
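Agonist mode qHTS in CRE-bla HEK 293T cells: compounds dosed from DMSO for 3 h at 37 C/5% CO2, followed by LiveBLAzer B/G FRET substrate for 2 h at room temperature.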

Experiment [15] can be described thus: cAMP Responsive Elements (CRE) small molecule antagonists, cell-based qHTS assay (AID 1963591; active means well fitted inhibition curve with a large enough effect in the signal ratio in the repeat runs, not every such curve was filed as active; the % refers to the signal ratio). In outline: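 Antagonist mode: test compounds are co-incubated with the adenylyl cyclase activator NKH477 (0.25 uM final) on CRE-bla HEK293T cells for 3 h at 37 °C, followed by LiveBLAzer substrate loading.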
Experiment [16] deals with Beta-2 adrenergic receptor (Homo sapiens) (UniProt P07550). The experiment in a line: Adrenergic beta2 receptor (ADRB2) small molecule antagonists, cell-based qHTS assay (AID 1963592). Further: nearly all actives have a fitted effect of over 50% in size. Further: potency means the concentration at half of the fitted maximal effect. The method, boiled down: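 Cells (CHO, stable ADRB2 overexpression) incubated 18-20hr at 37C; compounds added from DMSO; agonist mix (1nM isoproterenol, 100uM IBMX, 25uM Ro-20-1724) added; 0.5hr RT; d2-cAMP and anti-cAMP-cryptate added; 1hr RT; 665/615 nm read.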
Beta-2 adrenergic receptor (Homo sapiens), sequence (P07550 whole entry, looked up): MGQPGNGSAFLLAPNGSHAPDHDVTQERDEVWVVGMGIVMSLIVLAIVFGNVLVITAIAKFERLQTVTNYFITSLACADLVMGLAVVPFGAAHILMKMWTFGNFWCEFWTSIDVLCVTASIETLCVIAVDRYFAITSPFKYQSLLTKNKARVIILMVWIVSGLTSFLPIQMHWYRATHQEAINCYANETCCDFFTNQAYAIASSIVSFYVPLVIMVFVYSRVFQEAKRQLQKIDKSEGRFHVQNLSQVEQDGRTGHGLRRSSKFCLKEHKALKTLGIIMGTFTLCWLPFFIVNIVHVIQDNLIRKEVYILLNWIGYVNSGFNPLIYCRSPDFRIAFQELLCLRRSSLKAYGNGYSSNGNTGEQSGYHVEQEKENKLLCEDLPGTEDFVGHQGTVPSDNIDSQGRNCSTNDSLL

Experiment [17] shares this target. Put plainly: Adrenergic beta2 receptor (ADRB2) small molecule agonists, cell-based qHTS assay (AID 1963593).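 Further: CHO cells stably overexpressing human ADRB2.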 In outline:
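CHO cells stably over-expressing ADRB2 were plated overnight at 37C, then dosed with compounds plus a stimulation mix containing 100uM IBMX and 25uM Ro-20-1724 for 0.5hr at room temperature. cAMP was measured by HTRF competition, 1hr.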

The target of experiment [18] is D(2) dopamine receptor (Homo sapiens) (UniProt P14416). The experiment in a line: Dopamine D2 receptor (DRD2) small molecule agonists, cell-based qHTS assay (AID 1963594). Further: nearly all actives have a fitted effect of over 35% in size. In outline: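 HEK293 cells stably expressing DRD2 were cultured 24 h at 37 C, then given Ro20-1724 (0.1 mM final) and compounds for 10 min at room temperature. NKH477 (200nM) was then added for 30 min. cAMP was read by HTRF.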
D(2) dopamine receptor (Homo sapiens), sequence (P14416 whole entry, looked up): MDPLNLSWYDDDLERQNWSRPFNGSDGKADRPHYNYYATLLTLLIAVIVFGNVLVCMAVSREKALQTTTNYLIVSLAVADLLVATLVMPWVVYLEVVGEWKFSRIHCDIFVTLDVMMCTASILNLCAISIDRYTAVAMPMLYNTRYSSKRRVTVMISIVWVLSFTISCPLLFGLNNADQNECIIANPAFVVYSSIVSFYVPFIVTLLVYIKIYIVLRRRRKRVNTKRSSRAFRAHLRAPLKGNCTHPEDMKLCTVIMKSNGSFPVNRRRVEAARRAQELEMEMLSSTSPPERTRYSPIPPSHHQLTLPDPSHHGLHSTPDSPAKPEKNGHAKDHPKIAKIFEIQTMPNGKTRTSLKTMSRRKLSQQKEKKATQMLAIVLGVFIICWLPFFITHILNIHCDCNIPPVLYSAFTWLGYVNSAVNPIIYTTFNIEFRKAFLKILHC

The target is the same in experiment [19]. The experiment in a line: Dopamine D2 receptor (DRD2) small molecule antagonists, cell-based qHTS assay (AID 1963595; active means well fitted inhibition curve with a large enough effect in the signal ratio in the repeat runs, with a control signal flat; the % refers to the signal ratio). The method, boiled down: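 DRD2-HEK293; 0.1 mM Ro20-1724; cpd 10 min RT; NKH477 200 nM + quinpirole 12 nM, 30 min RT; HTRF cAMP (cAMP-d2/anti-cAMP cryptate), 665/620 nm ratio after 1 h.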
Experiment [20] in a line: p53 small molecule agonists, cell-based qHTS assay with human liver microsomes: qHTS cell viability counter screen (AID 1963579). Further: nearly all actives have a fitted effect of over 45% in size. Further: potency means the concentration at half of the fitted maximal effect. In outline:
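Metabolic activation used human liver microsomes and NADPH, both 0.5 mg/mL final, over 16 hours at 37 C on p53RE-bla cells (4,000/well). Cytotoxicity measured by CellTiter-Glo luminescence, 30 min at room temperature.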

“And” between values parts separate entries of the source, which are not always exact repeats. Equal entries are not always repeated. Inconclusive results are not listed. More than one record can exist for a structure, and the calls need not agree. The source made the active and inactive calls. Unless noted, the call rests on the fitted dose curve.

5-hydroxytryptamine receptor 2A (Homo sapiens), sequence (P28223 whole entry, looked up): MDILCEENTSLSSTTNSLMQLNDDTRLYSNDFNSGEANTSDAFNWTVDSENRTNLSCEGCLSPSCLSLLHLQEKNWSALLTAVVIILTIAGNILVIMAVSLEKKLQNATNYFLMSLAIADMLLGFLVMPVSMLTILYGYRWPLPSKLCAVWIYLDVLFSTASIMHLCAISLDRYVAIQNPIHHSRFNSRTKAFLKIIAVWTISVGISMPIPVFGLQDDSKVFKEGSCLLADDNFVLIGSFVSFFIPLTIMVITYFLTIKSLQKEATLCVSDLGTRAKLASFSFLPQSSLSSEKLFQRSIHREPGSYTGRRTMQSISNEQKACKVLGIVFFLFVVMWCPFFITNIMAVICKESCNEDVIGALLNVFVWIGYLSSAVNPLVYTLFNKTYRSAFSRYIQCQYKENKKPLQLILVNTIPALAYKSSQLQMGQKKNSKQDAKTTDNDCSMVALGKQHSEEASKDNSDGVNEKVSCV
Muscarinic acetylcholine receptor M1 (Homo sapiens), sequence (P11229 whole entry, looked up): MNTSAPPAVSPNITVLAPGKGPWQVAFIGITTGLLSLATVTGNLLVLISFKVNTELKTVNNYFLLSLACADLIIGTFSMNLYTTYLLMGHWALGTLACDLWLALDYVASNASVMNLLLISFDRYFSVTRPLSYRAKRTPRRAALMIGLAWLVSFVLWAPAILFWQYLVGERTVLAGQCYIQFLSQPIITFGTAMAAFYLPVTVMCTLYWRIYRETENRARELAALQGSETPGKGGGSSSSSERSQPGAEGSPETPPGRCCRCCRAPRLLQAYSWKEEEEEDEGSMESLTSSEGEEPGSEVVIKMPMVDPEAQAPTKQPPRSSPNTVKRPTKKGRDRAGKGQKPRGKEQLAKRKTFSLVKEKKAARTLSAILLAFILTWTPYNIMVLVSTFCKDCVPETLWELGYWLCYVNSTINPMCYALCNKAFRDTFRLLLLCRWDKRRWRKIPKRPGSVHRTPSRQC
Gonadotropin-releasing hormone receptor (Homo sapiens), sequence (P30968 whole entry, looked up): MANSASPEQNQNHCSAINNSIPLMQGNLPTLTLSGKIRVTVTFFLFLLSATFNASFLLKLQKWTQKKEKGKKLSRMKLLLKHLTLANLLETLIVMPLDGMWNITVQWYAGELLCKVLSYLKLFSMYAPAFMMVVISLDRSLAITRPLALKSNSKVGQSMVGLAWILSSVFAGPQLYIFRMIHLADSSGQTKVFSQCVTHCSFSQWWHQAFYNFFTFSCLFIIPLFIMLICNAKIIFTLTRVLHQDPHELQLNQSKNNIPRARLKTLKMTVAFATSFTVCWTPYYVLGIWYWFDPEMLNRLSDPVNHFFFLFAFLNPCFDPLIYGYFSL

As to `CC1(C)NC(=O)N(c2ccc([N+](=O)[O-])c(C(F)(F)F)c2)C1=O`, the Potency entry in experiment [1], in [2], in [3], in [4], in experiment [5] and in [6] was “inactive” each time. For the same compound, the Potency result in experiment [7], in [8], in [9], in [10], in experiment [11] and in experiment [12] was “inactive” throughout. For the same compound, the Potency entry in experiment [13], in experiment [14], in [15], in [16], in experiment [17] and in experiment [18] was “inactive” throughout. For the same compound, in experiment [19], the Potency result is “inactive”.

Turning to `Cn1c([N+](=O)[O-])cnc1COC(N)=O`, the Potency result in experiment [1], in experiment [2], in experiment [3], in experiment [4], in experiment [5] and in experiment [6] was “inactive” in each case. Moreover, the Potency result in experiment [7], in experiment [8], in [9], in experiment [10], in [12] and in [13] was “inactive” throughout. The Potency result in experiment [14], in experiment [15], in [16], in experiment [18] and in experiment [19] was “inactive” in each case.

For `COc1ccc([C@@H]2CC(=O)c3c(O)cc(O[C@@H]4O[C@H](CO[C@@H]5O[C@@H](C)[C@H](O)[C@@H](O)[C@H]5O)[C@@H](O)[C@H](O)[C@H]4O)cc3O2)cc1OC`, the Potency entry in experiment [1], in [2], in experiment [3], in experiment [4], in experiment [5] and in [6] was “inactive” each time. Besides, the Potency entry in experiment [20], in experiment [7], in [8], in experiment [9], in experiment [10] and in [11] was “inactive” each time. Also, the Potency entry in experiment [12], in experiment [13], in experiment [14], in experiment [16], in experiment [17] and in experiment [18] was “inactive” throughout. Moreover, the Potency entry in experiment [19] was “inactive”.

As to `Oc1c(Cl)cc(Cl)c(Cl)c1Cc1c(O)c(Cl)cc(Cl)c1Cl`, the Potency in experiment [1] was 21.6 µM (active) and 30.6 µM (active) and 26.6 µM (active); in experiment [2] it was 24.3 µM (active); in [20] it was 36.3 µM (active) and inactive; in experiment [7], 18.2 µM (active) and 32.4 µM (active); in experiment [8] it was 18.2 µM (active); in experiment [16], “inactive and 48.6 µM (active)”. The Potency entry in [3], in [4], in [5], in [18] and in [19] was “inactive” in each case.

On to `Cc1cccc(O)c1`, for which the Potency entry in experiment [1], in experiment [2], in experiment [3], in [4], in experiment [5] and in experiment [20] was “inactive” in each case. Besides, the Potency entry in experiment [7], in experiment [8], in experiment [9], in [10], in experiment [11] and in experiment [12] was “inactive” each time. The Potency result in experiment [13], in experiment [14], in [15], in [16], in experiment [18] and in [19] was “inactive” in each case.

Consider `O=C1CCc2ccccc2O1`, for which the Potency entry in [1], in experiment [2], in [3], in experiment [4], in experiment [5] and in experiment [20] was “inactive” throughout. Moreover, the Potency entry in experiment [7], in experiment [8], in experiment [9], in experiment [10], in experiment [11] and in [12] was “inactive” throughout. For the same compound, the Potency result in experiment [13], in [14], in [15], in experiment [16], in experiment [17] and in experiment [19] was “inactive” each time.

Consider `CC(=O)OCc1ccc2c(c1)OCO2`, for which the Potency result in [1], in experiment [2], in experiment [3], in [4], in experiment [5] and in [20] was “inactive” throughout. Besides, the Potency entry in experiment [7], in [8], in experiment [11], in [12], in experiment [13] and in experiment [14] was “inactive” in each case. Moreover, the Potency result in experiment [15], in experiment [16], in experiment [17], in [18] and in experiment [19] was “inactive” throughout.

In the case of `COc1cc([C@H]2Oc3cc([C@H]4Oc5cc(O)cc(O)c5C(=O)[C@@H]4O)ccc3O[C@@H]2CO)ccc1O`, the Potency entry in experiment [1], in [2], in experiment [3], in experiment [4], in experiment [5] and in [6] was “inactive” in each case. Moreover, the Potency entry in experiment [20], in [7], in [8], in [9], in experiment [10] and in experiment [11] was “inactive” in each case. Moreover, the Potency result in [12], in [13], in experiment [16] and in experiment [19] was “inactive” each time.
